Source: PubChem BioAssay (EPA / NIEHS)
Calls of active or inactive are those of the source. The calls were made as follows: active = hit-call score of the fitted dose curve at least 0.9, where 1 is the maximum; inactive = score below 0.9.

Legend:
[1] = read-out: TIMP metallopeptidase inhibitor 1 (TIMP1), TIMP1 (gene 7076); assay: BSK_hDFCGF_TIMP1: BioMAP Diversity Plus: hDFCGF Assay for TIMP metallopeptidase inhibitor 1 (TIMP1) Biomarker Activity (AID 2283062); conditions: primary human foreskin fibroblasts; actives raise or lower the signal
Procedure, shortened: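 TIMP-1 measured by ELISA 24 h after chemical dosing of primary human skin fibroblasts, with gain or loss fitted relative to DMSO. Parallel SRB staining (560 nm) monitored overt cytotoxicity.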

[2] = read-out: Monokine induced gamma interferon (MIG), CXCL9 (gene 4283); assay: BSK_hDFCGF_MIG: BioMAP Diversity Plus: hDFCGF Assay for Monokine induced gamma interferon (MIG) Biomarker Activity (AID 2283063); conditions: primary human foreskin fibroblasts; actives raise or lower the signal
Procedure, shortened: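 Human primary foreskin fibroblasts in the hDFCGF system, exposed to test chemical for 24 h; MIG measured by ELISA. Bidirectional curve fitting against DMSO negative control as activity baseline.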

[3] = read-out: Matrix Metallopeptidase 1 (MMP1), MMP1 (gene 4312); assay: BSK_hDFCGF_MMP1: BioMAP Diversity Plus: hDFCGF Assay for Matrix Metallopeptidase 1 (MMP1) Biomarker Activity (AID 2283064); conditions: primary human foreskin fibroblasts; actives raise or lower the signal
Procedure, shortened: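 ELISA read-out of MMP1 from human foreskin fibroblasts (primary skin cells), 24 h post-dose. Gain or loss of signal was fitted bidirectionally versus DMSO negative control; cytotoxicity was checked by SRB in parallel cultures.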

[4] = read-out: Intercellular Adhesion Molecule 1 (ICAM1), ICAM1 (gene 3383); assay: BSK_KF3CT_ICAM1: BioMAP Diversity Plus: KF3CT Assay for Intercellular Adhesion Molecule 1 (ICAM1) Biomarker Activity (AID 2283067); conditions: primary human keratinocytes with fibroblasts; actives raise or lower the signal
Procedure, shortened: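 Cell-surface ICAM-1 was measured by ELISA 24 h after dosing primary human skin keratinocytes co-cultured with fibroblasts. Parallel SRB staining tracked overt cytotoxicity. Gain or loss of signal was fitted relative to DMSO.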

[5] = read-out: Interferon-gamma inducible Protein 10 (IP10), CXCL10 (gene 3627); assay: BSK_KF3CT_IP10: BioMAP Diversity Plus: KF3CT Assay for Interferon-gamma inducible Protein 10 (IP10) Biomarker Activity (AID 2283068); conditions: primary human keratinocytes with fibroblasts; actives raise or lower the signal
Procedure, shortened: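 KF3CT co-culture (keratinocytes + foreskin fibroblasts), 24 h compound, IP-10 by ELISA; bidirectional fit vs DMSO baseline.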

[6] = BSK_KF3CT_SRB: Viability Assessment in the BioMAP Diversity Plus: KF3CT Assay (AID 2283069); conditions: primary human keratinocytes with fibroblasts;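 also: total protein by sulforhodamine B staining as a cytotoxicity measure; read 24 h after compound addition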
Procedure, shortened: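 SRB read-out at 560 nm (0.1% stain, TCA-fixed cells) gauges overt cytotoxicity in a human skin keratinocyte–fibroblast co-culture 24 h post-dosing. Signal change was fitted bidirectionally relative to DMSO control.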

[7] = read-out: Interleukin-1 alpha (IL1a), IL1A (gene 3552); assay: BSK_KF3CT_IL1a: BioMAP Diversity Plus: KF3CT Assay for Interleukin-1 alpha (IL1a) Biomarker Activity (AID 2283070); conditions: primary human keratinocytes with fibroblasts; actives raise or lower the signal
Procedure, shortened: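 Primary skin co-culture (keratinocytes, foreskin fibroblasts), 24 h exposure; ELISA for IL-1a; bidirectional curve fit vs DMSO.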

[8] = read-out: TIMP metallopeptidase inhibitor 2 (TIMP2), TIMP2 (gene 7077); assay: BSK_KF3CT_TIMP2: BioMAP Diversity Plus: KF3CT Assay for TIMP metallopeptidase inhibitor 2 (TIMP2) Biomarker Activity (AID 2283071); conditions: primary human keratinocytes with fibroblasts; actives raise or lower the signal
Procedure, shortened: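 Measurements come from ELISA detection of TIMP-2 at 24 hours in a dosed human keratinocyte and foreskin fibroblast co-culture. DMSO serves as negative control and baseline.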

[9] = read-out: Transforming growth factor beta 1 (TGFb1), TGFB1 (gene 7040); assay: BSK_KF3CT_TGFb1: BioMAP Diversity Plus: KF3CT Assay for Transforming growth factor beta 1 (TGFb1) Biomarker Activity (AID 2283072); conditions: primary human keratinocytes with fibroblasts; actives raise or lower the signal
Procedure, shortened: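 TGF-b1 ELISA on a 24 h dosed co-culture of human keratinocytes and foreskin fibroblasts; cytotoxicity tracked in parallel cultures by SRB staining.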

[10] = read-out: C-C motif chemokine 2 (Homo sapiens) (UniProt P13500); assay: BSK_KF3CT_MCP1: BioMAP Diversity Plus: KF3CT Assay for Monocyte Chemoattractant Protein 1 (MCP1/CCL2) Biomarker Activity (AID 2283073); conditions: primary human keratinocytes with fibroblasts; actives raise or lower the signal
Procedure, shortened: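 ELISA read-out of MCP-1, 24 h post-dose, in primary human skin keratinocytes co-cultured with fibroblasts. Parallel SRB staining monitors cytotoxicity; changes fitted both directions relative to DMSO.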

[11] = read-out: Matrix Metallopeptidase 9 (MMP9), MMP9 (gene 4318); assay: BSK_KF3CT_MMP9: BioMAP Diversity Plus: KF3CT Assay for Matrix Metallopeptidase 9 (MMP9) Biomarker Activity (AID 2283074); conditions: primary human keratinocytes with fibroblasts; actives raise or lower the signal;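 as to AC50: MMP9 protein level quantified by ELISA in the co-culture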
Procedure, shortened: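 ELISA read-out of MMP-9 at 24 h post-dosing in a co-culture of human skin keratinocytes and foreskin fibroblasts. Gain or loss of signal was fitted in both directions against DMSO.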

[12] = read-out: urokinase plasminogen activator (uPA), PLAU (gene 5328); assay: BSK_KF3CT_uPA: BioMAP Diversity Plus: KF3CT Assay for urokinase plasminogen activator (uPA) Biomarker Activity (AID 2283075); conditions: primary human keratinocytes with fibroblasts; actives raise or lower the signal
Procedure, shortened: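 Skin co-culture (keratinocytes + foreskin fibroblasts), human primary; 24 h post-dose; uPA by ELISA; gain/loss fit vs DMSO baseline.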

[13] = read-out: E-selectin (Homo sapiens) (UniProt P16581); assay: BSK_LPS_Eselectin: BioMAP Diversity Plus: LPS Assay for Eselectin Biomarker Activity (AID 2283077); conditions: primary human HUVEC with PBMC; actives raise or lower the signal
Procedure, shortened: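 E-selectin ELISA on LPS-stimulated endothelial cell/PBMC co-cultures, read 24 h post-treatment; gains and losses fitted against DMSO. Parallel SRB staining (0.1% SRB after 10% TCA fixation, 560 nm) flags overt cytotoxicity.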

[14] = read-out: Interleukin-8 (IL8), CXCL8 (gene 3576); assay: BSK_LPS_IL8: BioMAP Diversity Plus: LPS Assay for Interleukin-8 (IL8) Biomarker Activity (AID 2283078); conditions: primary human HUVEC with PBMC; actives raise or lower the signal
Procedure, shortened: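 ELISA read-out of IL-8 after 24 h chemical treatment of LPS-activated endothelial/PBMC human primary co-cultures. Changes either up or down relative to DMSO; overt cytotoxicity checked by sulforhodamine B staining in parallel wells.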

[15] = BSK_LPS_SRB: Viability Assessment in the BioMAP Diversity Plus: LPS Assay (AID 2283079); conditions: primary human HUVEC with PBMC;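 also: total protein by sulforhodamine B absorbance as a cytotoxicity measure; measured one day after compound addition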
Procedure, shortened: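 SRB viability endpoint: cells fixed with 10% TCA, stained with 0.1% SRB, read at 560 nm, 24 h post-dose. HUVEC/PBMC co-culture; signal change in either direction scored relative to DMSO.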

[16] = read-out: Interleukin-1 alpha (IL1a), IL1A (gene 3552); assay: BSK_LPS_IL1a: BioMAP Diversity Plus: LPS Assay for Interleukin-1 alpha (IL1a) Biomarker Activity (AID 2283080); conditions: primary human HUVEC with PBMC; actives raise or lower the signal
Procedure, shortened: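 Readout is IL-1a level by ELISA, 24 h post-dose, fitted as gain or loss relative to DMSO. System: LPS-activated human primary co-culture of vascular endothelium and peripheral blood mononuclear cells, with parallel SRB total-protein cytotoxicity.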

[17] = read-out: Monocyte Chemoattractant Protein-1 (MCP1), CCL2 (gene 6347); assay: BSK_LPS_MCP1: BioMAP Diversity Plus: LPS Assay for Monocyte Chemoattractant Protein-1 (MCP1) Biomarker Activity (AID 2283081); conditions: primary human HUVEC with PBMC; actives raise or lower the signal
Procedure, shortened: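 Secreted MCP-1 read by ELISA at 24 h post-dosing in an LPS-activated co-culture of endothelial cells with peripheral blood mononuclear cells. Fits run in both directions, DMSO as baseline; parallel SRB staining tracks overt cytotoxicity.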

[18] = read-out: Vascular cell adhesion molecule 1 (VCAM1), VCAM1 (gene 7412); assay: BSK_hDFCGF_VCAM1: BioMAP Diversity Plus: hDFCGF Assay for Vascular cell adhesion molecule 1 (VCAM1) Biomarker Activity (AID 2283065); conditions: primary human foreskin fibroblasts; actives raise or lower the signal
Procedure, shortened: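 ELISA readout of VCAM-1 on human dermal fibroblast primary cultures, 24 h after chemical exposure. Gain or loss of signal fitted in both directions against DMSO baseline.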

CD40, CD40 (gene 958) = assay: BSK_LPS_CD40: BioMAP Diversity Plus: LPS Assay for CD40 Biomarker Activity (AID 2283076); conditions: primary human HUVEC with PBMC; actives raise or lower the signal
Procedure, shortened: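 In the LPS system of human endothelial cells with peripheral blood mononuclear cells, CD40 levels were read by ELISA 24 h post-treatment. Signal changes in either direction were fitted against the DMSO baseline, with parallel SRB protein staining.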

[19] = read-out: Plasminogen activator inhibitor-1 (PAI1), SERPINE1 (gene 5054); assay: BSK_hDFCGF_PAI1: BioMAP Diversity Plus: hDFCGF Assay for Plasminogen activator inhibitor-1 (PAI1) Biomarker Activity (AID 2283066); conditions: primary human foreskin fibroblasts; actives raise or lower the signal
Procedure, shortened: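 Human skin fibroblast cultures receive chemical for 24 h before PAI-1 is measured by ELISA; signal changes are fitted bidirectionally against DMSO-treated wells.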

Measured: AC50

E-selectin (Homo sapiens), sequence (P16581 whole entry, looked up): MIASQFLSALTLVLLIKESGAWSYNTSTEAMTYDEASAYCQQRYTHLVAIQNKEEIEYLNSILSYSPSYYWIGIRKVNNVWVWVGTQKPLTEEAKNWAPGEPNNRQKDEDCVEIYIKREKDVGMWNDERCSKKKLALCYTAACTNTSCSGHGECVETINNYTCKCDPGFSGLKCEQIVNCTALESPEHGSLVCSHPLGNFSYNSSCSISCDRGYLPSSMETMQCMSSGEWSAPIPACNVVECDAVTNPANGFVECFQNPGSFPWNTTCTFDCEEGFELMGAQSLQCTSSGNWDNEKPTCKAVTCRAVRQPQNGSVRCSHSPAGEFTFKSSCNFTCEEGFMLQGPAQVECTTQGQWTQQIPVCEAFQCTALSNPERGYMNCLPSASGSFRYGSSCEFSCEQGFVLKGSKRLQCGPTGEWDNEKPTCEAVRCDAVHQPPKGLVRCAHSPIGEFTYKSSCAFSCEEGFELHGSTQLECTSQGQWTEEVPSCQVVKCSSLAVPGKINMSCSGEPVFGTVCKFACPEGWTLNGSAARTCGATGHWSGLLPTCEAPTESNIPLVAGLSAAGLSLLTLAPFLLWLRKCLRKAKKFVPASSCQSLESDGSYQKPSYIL

CCCCCCCCCCC
not listed: [18] | CD40, CD40 (gene 958) | [19]
inactive: all other assays above

O=C(N[C@@H](Cc1ccccc1)[C@@H](O)C(=O)N1C[C@@H](O)[C@@H](O)C1)c1cc2cc(Cl)ccc2[nH]1
active: [8] 11.9 µM
not listed: CD40, CD40 (gene 958) | [19]
inactive: all other assays above

CC1=C(/C=C/C(C)=C/C=C/C(C)=C/CO)C(C)(C)CCC1
active: [2] 27 µM | [5] 31.4 µM | [11] 32.3 µM | [13] 4.25 µM
not listed: [15] | [18] | [19]
inactive: all other assays above

Cc1cc(=O)[nH]c(=S)[nH]1
not listed: [15] | [19]
inactive: all other assays above

CCCCCCC(=O)OCC
not listed: [11] | [15] | CD40, CD40 (gene 958)
inactive: all other assays above

CC(CO)OC(C)CO (stereo not given) (tested in a mixture with another compound)
not listed: [15] | [18] | CD40, CD40 (gene 958)
inactive: all other assays above

CC(C)c1ccc(C(=O)N=C(N)N)cc1S(C)(=O)=O
not listed: [11] | [15]
inactive: all other assays above

COc1cc(S(=O)(=O)O)c(C)cc1N=Nc1c(O)ccc2cc(S(=O)(=O)O)ccc12
not listed: [3] | [15]
inactive: all other assays above
